Measured values as given in the supplement of paper PMC6518042.
Unmarked numbers belong to inactive results.

Test system: Pectobacterium parmentieri SCC3193
Experiment: DuctApe activity index (growth/respiration on compound as sole nutrient source, blank-subtracted) (activity index (0-3)); higher = stronger utilization of the compound, active = 3 or more
Method: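 Biolog Phenotype Microarray plates PM1, PM2A (carbon), PM3 (nitrogen) and PM4 (phosphorus/sulfur) inoculated with P. parmentieri SCC3193 in M9-C minimal salts medium with Biolog dye A, and read in the OmniLog for 46 h. Each well was tested in triplicate and the experiment was run twice. DuctApe computed a blank-subtracted activity index (AV, 0-3) from the mean curves; growth is positive at AV >= 3 and negative at AV <= 2.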

[1] = nutrient role (plate category): carbon
[2] = nutrient role (plate category): nitrogen
[3] = nutrient role (plate category): phosphate & sulphur

Row | Compound | DuctApe activity index [1] | DuctApe activity index [2] | DuctApe activity index [3]
1 | OC[C@H]1O[C@H](O[C@H]2[C@H](O)[C@@H](O)[C@@H](O[C@H]3[C@H](O)[C@@H](O)[C@@H](O)O[C@@H]3CO)O[C@@H]2CO)[C@H](O)[C@@H](O)[C@@H]1O [Maltotriose] | 3 (active) |  | 
2 | O=C(O)[C@@H]1CCCN1 [L-Proline] | 0 | 0 | 
3 | CC(N)=O [Acetamide] | 0 | 0 | 
4 | C[C@H](N)C(=O)N[C@@H](Cc1cnc[nH]1)C(=O)O |  | 0 | 
5 | OC1OC[C@@H](O)[C@@H](O)[C@@H]1O (stereo partly drawn) [D-Arabinose] | 1 |  | 
6 | COC(=O)C(C)=O [Methylpyruvate] | 3 (active) |  | 
7 | NC(N)=S [Thiourea] |  |  | 0
8 | C[N+](C)(C)CC(O)CC(=O)[O-] (racemic) [D,L-Carnitine] | 0 |  | 
9 | C[C@H](O)C(=O)O [L-Lactic acid] | 2 |  | 
10 | N=C(N)NCCC[C@H](N)C(=O)O [L-Arginine] | 0 | 0 | 
11 | CC(=O)C(C)=O [2,3-Butanedione] | 0 |  | 
12 | O=C(CO)[C@@H](O)[C@H](O)[C@@H](O)C(=O)O [5-Keto-D-Gluconic acid] | 0 |  | 
13 | O=NO [Nitrite] |  | 0 | 
14 | CC(O)C(C)O (configuration not stated) [2,3-Butanediol] | 0 |  | 
15 | NCCCC[C@H](N)C(=O)O [L-Lysine] | 0 | 0 | 
16 | CC[C@H](C)[C@H](N)C(=O)O [L-Isoleucine] | 0 | 0 | 
17 | OC[C@H]1O[C@H](OC[C@H]2O[C@H](O[C@]3(CO)O[C@H](CO)[C@@H](O)[C@@H]3O)[C@H](O)[C@@H](O)[C@@H]2O)[C@H](O)[C@@H](O)[C@H]1O [D-Raffinose] | 3 (active) |  | 
18 | NCCCC(=O)O [g-Amino-N-Butyric acid] | 0 | 1 | 
19 | NCC(=O)O [Glycine] | 0 | 0 | 

Row | Compound | DuctApe activity index [1] | DuctApe activity index [2] | DuctApe activity index [3]
20 | O=c1ccn([C@@H]2O[C@H](CO)[C@@H](O)[C@H]2O)c(=O)[nH]1 [Uridine] | 1 | 0 | 
21 | OC[C@H]1OC(O)[C@H](O)[C@@H](O)[C@H]1O (stereo partly drawn) [D-Galactose] | 3 (active) |  | 
22 | O=P(O)(O)O[C@H]1O[C@H](CO)[C@@H](O)[C@H](O)[C@H]1O [D-Glucose-1-Phosphate] | 0 |  | 1
23 | N[C@@H](CC(=O)O)C(=O)O [L-Aspartic acid] | 3 (active) | 0 | 
24 | CC(=O)N[C@@H](CCC(=O)O)C(=O)O [N-Acetyl-L-Glutamic acid] | 0 | 0 | 
25 | Cc1cn([C@H]2C[C@H](OP(=O)(O)O)[C@@H](CO)O2)c(=O)[nH]c1=O [Thymidine 3`-Monophosphate] |  |  | 2
26 | O=P(O)(O)O[C@H]1O[C@H](CO)[C@@H](O)[C@H](O)[C@@H]1O [D-Mannose-1-Phosphate] |  |  | 2
27 | CC(=O)N[C@H]1C(O)O[C@H](CO)[C@H](O)[C@@H]1O (stereo partly drawn) [N-Acetyl-D-Galactosamine] | 3 (active) | 3 (active) | 
28 | CO[C@H]1O[C@H](CO)[C@H](O)[C@H](O)[C@H]1O [a-Methyl-D-Galactoside] | 3 (active) |  | 
29 | OC[C@H]1O[C@H](OC[C@H]2O[C@H](OC[C@H]3O[C@H](O[C@]4(CO)O[C@H](CO)[C@@H](O)[C@@H]4O)[C@H](O)[C@@H](O)[C@@H]3O)[C@H](O)[C@@H](O)[C@H]2O)[C@H](O)[C@@H](O)[C@H]1O [Stachyose] | 3 (active) |  | 
30 | OC[C@H]1O[C@H](OC[C@H]2O[C@H](O[C@H]3[C@H](O)[C@@H](O)[C@@H](O)O[C@@H]3CO)[C@H](O)[C@@H](O)[C@@H]2O[C@H]2O[C@H](CO)[C@@H](O)[C@H](O)[C@H]2O)[C@H](O)[C@@H](O)[C@@H]1O [Glycogen] | 0 |  | 
31 | N[C@H]1C(O)O[C@H](CO)[C@@H](O)[C@@H]1O (stereo partly drawn) [D-Glucosamine] | 3 (active) | 3 (active) | 
32 | N[C@@H](CS)C(=O)O [L-Cysteine] |  | 0 | 0
33 | O=C1CC[C@@H](C(=O)O)N1 [L-Pyroglutamic acid] | 0 | 0 | 
34 | N[C@@H](Cc1ccccc1)C(=O)O [L-Phenylalanine] | 0 | 0 | 
35 | O=P(O)(O)OC[C@H](O)CO (racemic) [DL-a-Glycerol Phosphate] | 3 (active) |  | 1
36 | CC(C)[C@H](N)C(=O)O [L-Valine] | 0 | 0 | 
37 | NCCCCN [Putrescine] | 0 | 0 | 
38 | CCCCCN [N-Amylamine] |  | 0 | 
